# Screening data: PubChem BioAssay, National Center for Advancing Translational Sciences (NCATS)
# A selection: hits, their analogues and other compounds. The true share with any hit is near 2.8%.
# KDM5B inh: KDM5B demethylase inhibition; Q9UGL1; KDM5B demethylase, FDH-coupled NADH fluorescence (FDH is formaldehyde dehydrogenase); Potency, µM (top dose mostly 57.7 µM), usual class: inhibitors; 220,000 compounds, 2.6% hits; AID 1347165; active = well fitted inhibition curve with a large enough effect; inconclusive = small, poorly fitted or top-dose-only effect; inactive = no such curve, though single readings can be large or run the other way; also: potency is read from the fitted curve at half-maximal effect; 0% is about no effect; nearly all actives have a fitted effect of over 70% in size
#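 KDM5BΔAP (200 nM final) in 50 mM HEPES pH 7.5, 0.01% Tween-20 was preincubated 10 min at RT with compound over a concentration range. Substrate mix (H3K4me3 12.5 µM, α-KG 25 µM, Fe²⁺, ascorbate, NAD⁺, FDH) was added, and NADH fluorescence change over 30 min gave dose-response curves.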
# IP6K1 inh: inhibitors of human IP6K1; activity change, % (series mostly up to about 58 µM); AID 1645851; Q92551; 140,000 compounds, 0.81% hits; IP6K1 kinase, ADP-Glo luminescence, 2 h; hits give low values; in the data active = activity change below about -25%; also: % is scaled to controls: 0 for no effect and ±100 for the full control effect
# Target sequence (Q92551 whole entry, looked up): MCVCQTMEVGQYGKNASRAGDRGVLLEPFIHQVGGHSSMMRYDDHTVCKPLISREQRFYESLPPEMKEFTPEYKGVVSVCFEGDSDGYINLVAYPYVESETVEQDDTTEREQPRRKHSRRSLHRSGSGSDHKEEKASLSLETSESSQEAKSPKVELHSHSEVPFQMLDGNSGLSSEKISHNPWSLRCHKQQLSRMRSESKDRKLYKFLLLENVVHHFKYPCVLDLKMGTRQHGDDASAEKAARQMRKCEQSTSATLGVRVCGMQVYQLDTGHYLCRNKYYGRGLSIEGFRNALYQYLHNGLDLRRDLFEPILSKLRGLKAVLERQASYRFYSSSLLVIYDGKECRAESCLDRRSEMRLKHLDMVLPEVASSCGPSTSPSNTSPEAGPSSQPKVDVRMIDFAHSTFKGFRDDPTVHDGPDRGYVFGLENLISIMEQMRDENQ
#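 ADP-Glo luminescence measures ADP made by human IP6K1 during a 2 h RT reaction with ATP/IP6 (mix at 1.3 mM/130 uM); top library doses 57.5 and 19.1 uM final.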
# The depositor's hits bear a star; i = inactive; ? = inconclusive; . = no result shown.
SMILES,KDM5B inh,IP6K1 inh
CCCNC(=O)N1CCC2(CC1)CC(N(C(=O)c1ccccc1)C1CC1)CCO2 (stereo not drawn),i,-9.0
Cc1cccc(CNC(=O)c2cc3c(N4CCCC4)nc(C)cn3n2)c1,i,7.1
CCn1cc(-c2ccc(Cl)cc2)cc1C(=O)N1CCCN(C)CC1,i,16.2
O=c1cc(-c2ccncc2)oc2c(-c3ccccc3O)nccc12,i,-11.1
O=C(NCc1ccc(S(=O)(=O)N2CCOCC2)cc1)c1ccc(SC(F)(F)F)cc1,i,.
COc1ccc(-c2ccc3nnc(CNC(=O)C(C)Oc4ccccc4)n3n2)cc1 (stereo not drawn),31.6µM*,-8.9
COc1ccc(-c2ccnc3nc(-c4cccs4)nn23)c(F)c1,14.1µM*,2.5
O=S1(=O)c2ccccc2-c2c(nnn2Cc2ccccc2)CN1C1CC1,i,.
COCC1CN(C(C)=O)CC12CCN(Cc1cc(Cl)ccc1F)CC2 (stereo not drawn),i,2.0
C#CCNC(=O)c1cc(-c2ccccc2OC)c2cnn(C)c2n1,89.1µM*,-6.1
CCOC(=O)c1cc(C#N)c(N2CCC(C(=O)NS(=O)(=O)Cc3ccccc3)CC2)nc1C,.,-2.6
C#C[C@]1(OC(C)=O)CCC2C3CCc4cc(OC(C)=O)ccc4C3CCC21C (stereo partly drawn),i,.
N#C/C(=C/c1ccc(OCc2ccccc2C#N)cc1)c1cccc(F)c1,i,.
CNC(=O)c1cc(-c2ccnc(NC(C)=O)c2)cc2c1OCCN2Cc1cccnc1,39.8µM*,-12.1
CN(c1cc(=O)c2ccnc(-c3ccc([S+](C)(=O)[O-])cc3)c2o1)C1CCOCC1,35.5µM*,-5.4
Cc1ccc(C(=O)N2CCN(CCCn3nc4n(c3=O)CCCC4)CC2)cc1,.,4.7
O=C(NCC1CCCCC1)C1(CCO)CCN(c2ncccn2)C1 (stereo not drawn),31.6µM*,-10.3
Nc1nccc(N2CCC3(CCC(=O)N(CC4CCCO4)C3)CC2)n1 (stereo not drawn),i,-8.5
O=C1Nc2ccc(-c3cccc(C(F)(F)F)c3)cc2C(=O)N2CCN(C(=O)NC3CCCCC3)C[C@H]12,?,-17.0
Cc1ccc(CCNC(=O)c2cc3n(n2)CC(c2ccc4c(c2)OCO4)OC3)cc1 (stereo not drawn),25.1µM*,21.4
c1ccc(CC2=NOC3(CCN(Cc4ccccc4)C3)C2)cc1 (stereo not drawn),31.6µM*,16.2
COc1ccccc1-c1nccc2c(=O)cc(C3=CCOCC3)oc12,?,-9.1
N#Cc1cccnc1N1CCN(Cc2ccc(F)c(F)c2)C(CCO)C1 (stereo not drawn),12.6µM*,29.5
COCCCNc1ccc2nnc(-c3ccc(C)cn3)n2n1,39.8µM*,-10.0
CCOc1cc(C(=O)OCC(=O)Nc2ccc(F)cc2F)ccc1OCC(=O)N1CCCCC1,i,.
SMILES,KDM5B inh,IP6K1 inh
Cc1cn2nc(C(=O)NCc3ccc(C(C)C)cc3)cc2c(N2CCCC2)n1,35.5µM*,19.8
CC(=O)N1CCC(Nc2ncccc2-c2cc(-c3ccccc3)nc3c(C)noc23)CC1,20µM*,-16.4
O=C(NCC(F)F)C1CCCN(c2nc3ncccc3o2)C1 (stereo not drawn),28.2µM*,7.9
Cc1cc(C)n(C2CCN(c3ncnc4c3c(C)nn4C)C2)n1 (stereo not drawn),i,5.5
Cn1c(=O)c2[nH]c(-c3cccc(O)c3)nc2n(C)c1=O,i,.
CC(=O)Nc1cc(C(=O)N2CCN(C3CCCCC3)CC2)c2ccc(C)nc2c1,?,20.3
CCOC(=O)c1cccnc1N1C[C@H]2OC(=O)N(Cc3ccccn3)[C@H]2C1,28.2µM*,17.2
COc1ccc(NC(=O)N2C[C@@H]3C[C@H](C2)c2ccc(NC(=O)Nc4ccccc4)c(=O)n2C3)cc1,?,0.2
CC(C)c1cc(C(=O)N2CCN(C(=O)c3ccccc3)CC2)c2ccccc2n1,i,.
CC(C)(C)OC(=O)N1CC(Nc2ccccc2O)C1,100µM*,-5.3
O=C(N[C@H]1CCN2C(=O)c3ccc(Cl)cc3NC(=O)[C@H]12)c1cccs1,i,-5.7
O=C(Cc1ccc(F)cc1)N1CCCC(C(=O)N2CCC(c3nc4ccncc4[nH]3)C2)C1 (stereo not drawn),.,19.3
CC(C)NC(=O)N1CCC2(CC1)NC(=O)c1ccccc1O2,i,.
Cc1cnc(C(=O)NC2C[C@H]3CC[C@@H](C2)N3C(=O)CC2CCCC2)cn1 (stereo partly drawn),.,25.2
CCNC(=O)N1CCOC(CN(CC2CC2)C(=O)c2cccc(F)c2)C1 (stereo not drawn),i,-9.9
Cc1noc([C@H]2CCN(C(=O)NCc3ccc(F)cc3)C[C@H]2NC(=O)C2CC2)n1,i,-1.1
O=C(NCCC1CCN(C(=O)Nc2cccc(F)c2)CC1)c1ccccc1,i,-0.1
COc1ccc(-c2nc3c(c(=O)[nH]2)CCN(C(=O)c2ccc(OC)cc2OC)C3)cc1,?,9.1
O=C(O)CNCc1ccc(-c2ccccc2)cc1,i,.
COc1cc(OC)c(NC(=O)C(C)n2nc(-c3ccccc3)c3c(c2=O)CCCC3)cc1Cl (stereo not drawn),i,.
CCN1CCC(NC(=O)Cc2cn(C)c3ccccc23)CC1,i,.
O=C(NC1CCN(c2cc(-c3ccccc3)[nH]n2)CC1)c1ccc(F)c(Cl)c1,?,27.5
CC(Nc1ccc(-c2nc(CCCc3ccccc3)no2)cn1)c1cnn(C)c1 (stereo not drawn),28.2µM*,15.3
CC[C@@H]1[C@@H](NC(=O)c2ccc(N3CCN(C)CC3)cc2)[C@@H]2CCO[C@H]12,i,13.4
Cn1cccc1C(=O)NCc1nnc2ccc(-c3ccccc3)nn12,i,2.9
SMILES,KDM5B inh,IP6K1 inh
Cc1ccc(-n2c(C)cc(/C=C(\C#N)C(=O)Nc3ccc(C)c(C)c3)c2C)cc1,i,-8.3
O=C(Cc1c[nH]c2ncc(-c3cccnc3)cc12)NCc1ccccc1,i,-2.0
N#Cc1nc(-c2ccc(OCc3ccc(Cl)cc3)cc2)oc1NCCN1CCOCC1,i,.
CCCC(C)N1CC2(CCN(C(=O)c3cnc(C)cn3)CC2)OC1=O (stereo not drawn),i,8.0
COc1ccccc1-c1nc2nccc(-c3ccc4c(c3)OCCCO4)n2n1,14.1µM*,-2.9
CCCc1cc(CN(C)C(=O)c2ccc3c(c2)[nH]c(=O)n3C2CCC(O)CC2)[nH]n1 (stereo not drawn),i,-3.7
O=C(C[C@@H]1O[C@H](CNC(=O)Nc2cccc(F)c2)[C@@H](O)[C@H]1O)Nc1ccccc1,?,-3.7
COc1ccc(-c2nc(C)nc3c2CN(Cc2ccc(NC(C)=O)cc2)CC3)cc1,22.4µM*,7.8
COc1ccccc1N1CCN(C(=O)CCn2cnc3ccccc3c2=O)CC1,i,.
CN(Cc1cnn(C)c1)c1ccc(-c2nc(COc3ccccc3)no2)cn1,i,-8.6
CCn1ccnc1CN(C)c1nccc(-c2ccc(C)nc2C)n1,22.4µM*,-9.8
CSc1ccccc1C(=O)Nc1cc(C(F)(F)F)cc(C(F)(F)F)c1,i,.
CCCOc1c(Br)cc(C(=O)Oc2cc(C(=O)OC)cc(C(=O)OC)c2)cc1OC,i,.
CCCCCCn1nc(C(=O)N(CC)CC(=O)Nc2c(F)cccc2F)c2ccccc2c1=O,i,.
CCN(CC)CCOC(=O)c1ccc(NC(=O)c2nn(-c3ccc(C)cc3)c(=O)c3c2c2ccccc2n3C)cc1,?,7.9
O=c1c2nc(-c3cccc(O)c3)ccc2ncn1-c1ccccc1,i,12.5
O=S(=O)(Nc1nc2ccccc2nc1Nc1cccc(Br)c1)c1cccs1,i,.
